Data as given in PubChem BioAssay (EPA / NIEHS).
Results filed as inconclusive are left out. Calls of active or inactive are those of the source. How the source made its calls: active means hit-call score of the fitted dose curve at least 0.9, where 1 is the maximum; inconclusive means response in the unintended direction; inactive means score below 0.9.

Each molecule was assayed against Bile acid receptor (Homo sapiens) (UniProt Q96RI1) (assay: OT_FXR_FXRSRC1_1440: Odyssey Thera (OT) 24-hour HEK293T Protein-Complementation Assay for Farnesoid X receptor/SRC-1 Co-activator (AID 2283384)).
Method: OT_FXR_FXRSRC1_1440 is a cell-based assay that uses HEK293T, a human kidney cell line, with measurements taken at 24 hours after chemical dosing in a 384-well plate.OT_FXR_FXRSRC1_1440 is one of one assay component(s) measured or calculated from the OT_FXR_FXRSRC1_1440 assay. It is designed to make measurements of protein fragment complementation, a form of binding reporter, as detected with fluorescence intensity signals by Protein-fragment Complementation technology.Data from the assay component OT_FXR_FXRSRC1_1440 was analyzed into 1 assay endpoint. This assay endpoint, OT_FXR_FXRSRC1_1440, was analyzed in the positive analysis fitting direction relative to DMSO as the negative control and baseline of activity. Using a type of binding reporter, measures of receptor for gain-of-signal activity can be used to understand the binding at the pathway-level as they relate to the gene NR1H4. Furthermore, this assay endpoint can be referred to as a primary readout, because the performed assay has only produced 1 assay endpoint. To generalize the intended target to other relatable targets, this assay endpoint is annotated to the nuclear receptor intended target family, where the subfamily is non-steroidal.
Protein-fragment complementation assay, or PCA, is a method for the identification and quantification of protein-protein interactions. In the PCA, the proteins of interest ("bait" and "prey") are each covalently linked to fragments of a third protein (e.g. DHFR, which acts as a "reporter"). Interaction between the bait and the prey proteins brings the fragments of the reporter protein in close proximity to allow them to form a functional reporter protein whose activity can be measured.

Chain of Bile acid receptor (Homo sapiens) (Q96RI1 whole entry, looked up, the tested form may be a part): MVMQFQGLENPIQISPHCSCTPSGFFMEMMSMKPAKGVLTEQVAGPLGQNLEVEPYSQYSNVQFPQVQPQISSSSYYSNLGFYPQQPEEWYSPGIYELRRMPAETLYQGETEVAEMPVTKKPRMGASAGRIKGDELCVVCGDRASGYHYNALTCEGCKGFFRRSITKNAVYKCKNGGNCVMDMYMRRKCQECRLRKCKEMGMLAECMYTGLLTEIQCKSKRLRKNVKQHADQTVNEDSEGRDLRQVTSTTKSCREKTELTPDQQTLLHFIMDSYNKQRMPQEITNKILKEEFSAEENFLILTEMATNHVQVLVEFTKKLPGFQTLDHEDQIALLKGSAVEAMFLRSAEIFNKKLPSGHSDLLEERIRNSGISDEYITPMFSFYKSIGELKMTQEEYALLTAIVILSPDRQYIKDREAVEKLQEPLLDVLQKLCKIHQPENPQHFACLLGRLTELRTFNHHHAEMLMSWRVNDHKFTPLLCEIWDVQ

AC50, active:
CCC(=O)/C=C/C1C(C)=CCCC1(C)C (centres undefined) 82.5 µM
CCCCCCCCCCCCCC(=O)O 81.8 µM
BrC1CCC(Br)C(Br)CCC(Br)C(Br)CCC1Br (centres undefined) 17.4 µM
CCN(CC)c1ccc2c(-c3ccccc3C(=O)O)c3ccc(=[N+](CC)CC)cc-3oc2c1 38.9 µM

outcome, inactive:
O=C1NC(=O)c2ccccc21
CCCCCCCCC=O
CC(C)=CCCC(C)CC=O (centres undefined)
O=C(O)c1ccc([N+](=O)[O-])cc1
c1ccc(CCCc2ccccn2)cc1
CC(C)(N)CO
CC(=O)OCCC(C)CC(C)(C)C (centres undefined)
OCCN1CCNCC1
COc1cc(C(C)(C)C)c(O)c(C(C)(C)C)c1
CN(C)CCCN
